Screens from PubChem BioAssay.
DAX1 inh-1: DAX1 (NR0B1) inhibitors on StAR promoter, primary screen, cell-based, luminescence, SF-1 (NR5A1), full-length DAX-1. HEK293T StAR-luciferase reporter, SF-1/DAX-1 repression relief. inhibition, % at 6.8 µM. 370,000 tested, 1.1% active. AID 652010, 2013;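 active = inhibition above the mean over all tested compounds plus 3 SD, cut at about 3.6% in these data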;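 also: 0% = DAX-1 cells with DMSO and 100% = cells lacking DAX-1 with DMSO; higher inhibition means more luminescence from relief of DAX-1 repression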
hcDAF12 agonist: H. contortus DAF-12 nuclear receptor activators, primary screen, cell-based, luminescence, HEK293, lit1-tk-luc reporter. activation, % at 6.8 µM. HEK293 hcDAF-12 lit1-tk-luc reporter; 0% DMSO, 100% Δ7-dafachronic acid. 370,000 tested, 1.4% active. AID 652067, 2013;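 active = activation above the mean of all tested compounds plus 3 SD, cut at about 5.5% in these data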;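 also: 100% = response to 3 µM Δ7-dafachronic acid high control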
hgDAF-12 ag: H. glycines DAF-12 receptor agonists, primary screen, cell-based, luminescence, HEK293, GAL4 fusion, UAS-luciferase | HEK293 GAL4-hgDAF12 UAS-luciferase reporter, agonist luminescence; normalized to butyrate control | activation, % at 6.8 µM | 370,000 tested, 1.8% active | AID 687014, 2013;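 active = activation above a cutoff set at the mean of all screened compounds plus 3 SD, cut at about 10% in these data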;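 also: 0% = DMSO wells and 100% = sodium butyrate wells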
ssDAF12 agonist: S. stercoralis DAF-12 nuclear receptor activators, primary screen, cell-based, luminescence, HEK293, GRIP1 co-expression, lit1-tk-luc | activation, % at 6.8 µM | HEK293 ssDAF-12/GRIP1 lit1-tk-luc reporter; % of 3 µM dafachronic acid response | 370,000 tested, 1% active | Nuclear hormone receptor DAF-12 (Strongyloides stercoralis);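 active = activation above the mean over all tested compounds plus 3 SD, cut at about 0.9% in these data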;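 also: 0% = DMSO-only wells and 100% = 3 µM delta7-dafachronic acid wells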
DAX1 inh-2: DAX1 (NR0B1) inhibitors, primary screen, cell-based, HEK293, Gal4-DAX1, luciferase luminescence. Nuclear receptor subfamily 0 group B member 1 (Homo sapiens), P51843. HEK293 Gal4-DAX1 luciferase reporter. inhibition, % at 6.75 µM. 340,000 tested, 0.99% active;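 active = inhibition above the mean over all tested compounds plus 3 SD, cut at about 4.2% in these data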;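 also: 0% = DAX1-transfected cells with DMSO and 100% = empty-vector control cells with DMSO; inhibition shows as a rise in luminescence from relieved DAX1 repression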
Target sequence (P51843 207-470 limits assumed): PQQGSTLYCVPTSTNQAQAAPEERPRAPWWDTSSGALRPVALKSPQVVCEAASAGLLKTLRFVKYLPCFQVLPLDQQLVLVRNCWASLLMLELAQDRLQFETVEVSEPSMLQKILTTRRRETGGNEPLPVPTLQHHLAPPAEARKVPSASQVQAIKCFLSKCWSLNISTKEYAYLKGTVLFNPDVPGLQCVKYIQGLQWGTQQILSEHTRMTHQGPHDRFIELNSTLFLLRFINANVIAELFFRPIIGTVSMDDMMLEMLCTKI
SMARCA2 activ: SMARCA2 (BRM) function activators, primary screen, cell-based, luminescence, high throughput. MG213 cells, MMTV-luciferase reporter, dexamethasone, overnight. activation, % at 9.1 µM. 370,000 tested, 1% active; in the data active = activation above about 7.8%;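 also: 0% = vehicle wells and 100% = reference activator wells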
* marks the source's active call; other numbers are inactive results; nt = no result shown. An excerpt weighted towards active compounds, which were near 4.8% of everything screened.

SMILES	DAX1 inh-1	hcDAF12 agonist	hgDAF-12 ag	ssDAF12 agonist	DAX1 inh-2	SMARCA2 activ
COc1ccc(F)cc1C(=O)C1CCCN(Cc2ccc(O)cc2)C1 (centres undefined)	0	-1	1	-1	0	0
O=C(c1cccc(C(F)(F)F)c1)N1C[C@H]2C[C@@H](C1)c1cccc(=O)n1C2	0	-1	-2	-1	0	0
Cc1ccc2[nH]c(C)c(CCNCc3cccnc3)c2c1	0	-1	-1	1.0*	0	-1
COc1ccc2c(C)c(CCC(=O)N3C[C@H]4C[C@@H](C3)c3cccc(=O)n3C4)c(=O)oc2c1	1	-2	4	-1	5.7*	-1
COC(=O)C1=C(N)Oc2cc(C)oc(=O)c2C12C(=O)Nc1ccccc12 (centres undefined)	0	5	-2	1.0*	0	-2
O=C(CN1CCCCC1)c1ccc2c(c1)OCO2	0	0	1	0	5.6*	7
Cc1ccsc1C(=O)C1CCCN(CCO)C1 (centres undefined)	0	0	-4	0	4.8*	0
O=C1NC(=O)C(=Cc2cc(Cl)ccc2OCc2ccc(C(=O)O)cc2)C(=O)N1	0	-1	-1	-2	5.5*	-2
CN(C)C(=O)Oc1ccc(C(=O)c2ccccc2)cc1	1	3	6	-1	0	7.9*
CS(=O)(=O)c1ccc(C2=C(CNC(=O)c3ccc([N+](=O)[O-])cc3)[C@H]3CC[C@@H](C2)N3Cc2ccccc2)cc1	-1	0	2	-1	-1	-4
CC(=O)C1=C(C)OC(N)=C(C(=O)OC(C)C)C12C(=O)Nc1ccccc12 (centres undefined)	0	6.2*	1	-1	0	0
Cc1cc(=O)n(-c2ccccc2)n1-c1ccccc1	1	0	-1	0	4.8*	1
CN(C)C(=O)Oc1ccc(OCc2nc3ccccc3[nH]2)cc1	3	3	11*	0	-2	0
CNC(=O)O/N=C(\C)Cc1nnn(-c2cc(C)on2)n1	0	0	2	-1	5.1*	-1
c1ccc2c(c1)CC1CNCc3cccc(c31)S2 (centres undefined)	0	0	-1	-1	1	-3
CCOP(=O)(OCC)C(NC(=O)c1cccc2ccccc12)C(Cl)(Cl)Cl (centres undefined)	-1	2	2	-2	0	-3
Cc1ccccc1CCNCc1cc2cccc(C)c2[nH]c1=O	0	3	-2	1.0*	5.6*	-1
Cc1ccc(-n2c(O)c(C=NCc3ccccn3)c(=O)[nH]c2=S)cc1	0	0	3	-1	5.1*	-5
CN1C[C@H](CNC(=O)OCc2ccccc2)C[C@@H]2c3cccc4c3c(cn4C)C[C@H]21	-2	-2	-6	-1	1	-5
Cc1ccccc1-n1c(O)c(/C=C2/C(c3ccccc3)=Nc3ccccc32)c(=O)[nH]c1=O	-2	1	0	-1	-1	3
CN1CCN(C(=O)COc2ccc(-c3nc4ccccc4s3)cc2)CC1	3.9*	5	11*	0	-4	4
COc1cccc(OCc2cc(C(=O)N3C[C@H]4C[C@@H](C3)c3cccc(=O)n3C4)no2)c1	1	5.6*	13*	1.5*	3	4
O=C(O)Cn1cc(/C=C2\C(=O)NC(=O)N(c3ccc(Cl)cc3)C2=O)c2ccccc21	0	2	-1	1.2*	0	-1
O=C1CC(=O)N(c2ccc(Cl)cc2)C(=O)N1	0	1	1	0	0	2
O=C1NC(=O)C2(Cc3ccccc3N3CCCC32)C(=O)N1c1cccc(Cl)c1 (centres undefined)	1	4	1	0	1	6
SMILES	DAX1 inh-1	hcDAF12 agonist	hgDAF-12 ag	ssDAF12 agonist	DAX1 inh-2	SMARCA2 activ
CN1C(=O)C(Cc2ccccc2)C(=O)N(C)C1=O	-1	0	0	-1	-1	0
CCOP(=O)(C#Cc1ccccc1)C(O)c1ccc(Br)cc1 (centres undefined)	0	-2	-2	-1	4.6*	-1
c1ccc2c(CNC3CCCCCC3)c[nH]c2c1	0	5.7*	0	0	-1	3
CN1CCN(c2cccc3c2C(=O)c2ccccc2C3=O)CC1	-1	-3	-8	-2	0	3
CNc1cc(N2CCN(C)CC2)ccc1[N+](=O)[O-]	1	0	0	-1	-1	-1
Nc1ccc2ccccc2c1	1	5	0	0.9*	1	0
CC(=O)N1CCN(Cc2ccc(Cl)nc2)CC1	0	0	-2	1	1	2
CCCCCn1c(=O)c(C(=O)Nc2ccccc2)c(O)c2ccccc21	0	7.8*	0	0	0	2
COCCCN=Cc1c(O)[nH]c(=S)[nH]c1=O	1	-2	2	-1	7.0*	-1
O=C(NC[P+](=O)O)OCc1ccccc1	0	-1	1	-1	0	-1
Cc1c(C)c2ccc(OCC(=O)N3CCC(C(=O)O)(c4ccccc4)CC3)cc2oc1=O	-1	0	1	-2	2	1
COc1ccc2c3c([nH]c2c1)C(C)NCC3 (centres undefined)	0	2	-1	-1	-1	1
COc1cc2c3cc1Oc1c(OC)c(OC)cc4c1[C@H](Cc1ccc(cc1)Oc1cc(ccc1O)C[C@H]3N(C)CC2)N(C)CC4	1	1	0	-1	2	7
O=C1NCN(c2ccccc2)C12CCN(C(c1nnnn1-c1ccc3c(c1)OCCO3)C1CC1)CC2 (centres undefined)	0	-2	3	-2	nt	-1
Cc1ccc(OP2(=O)Nc3cc(C)c(C)cc3S2)cc1 (centres undefined)	1	5.7*	4	1	2	3
CC1(C)CC(=O)c2cc(OCC(=O)N3CCN(Cc4ccccc4)CC3)ccc2O1	0	-2	-2	-2	1	-5
